# Experiments:
# Test in all cases: PBM binding z-score (relative to random genomic background probes); higher = stronger binding; sequences stand for … in GC…GCGATTGACAGCGTAGAATGAAGG
# [1] = test system: FXR:RXRa (NR concentration 270 nM, RXRa partner concentration 90 nM)
# Summary of the method: (§1)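 Ligand-free nuclear receptor dimers were bound for 1 h to custom Agilent 4×180K protein-binding microarrays. Detection used antibodies against each partner (one per run). Binding z-scores rest on regression-normalized fluorescence, with random background probes as the reference.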
# [2] = test system: LXRa:RXRa (NR concentration 270 nM, RXRa partner concentration 90 nM)
# Summary of the method: as §1
# [3] = test system: LXRa homodimer (NR concentration 270 nM)
# Summary of the method: as §1
# [4] = test system: LXRb homodimer (NR concentration 270 nM)
# Summary of the method: as §1
# [5] = test system: PPARa:RXRa (NR concentration 270 nM, RXRa partner concentration 90 nM)
# Summary of the method: as §1
# [6] = test system: PPARg:RXRa (NR concentration 180 nM, RXRa partner concentration 90 nM)
# Summary of the method: as §1
# [7] = test system: PPARg:RXRa 270nM:90nM, anti-RXR (NR concentration 270 nM, RXRa partner concentration 90 nM)
# Summary of the method: as §1
# [8] = test system: PPARg:RXRa 30nM:10nM, anti-RXR (NR concentration 30 nM, RXRa partner concentration 10 nM)
# Summary of the method: as §1
# [9] = test system: PPARg:RXRa 90nM:30nM, anti-RXR (NR concentration 90 nM, RXRa partner concentration 30 nM)
# Summary of the method: as §1
# [10] = test system: PPARg:RXRa DBDmut IVT, anti-RXR (DBD mutation: RXRa K156A/R161A, NR concentration 270 nM, RXRa partner concentration 90 nM)
# Summary of the method: as §1
# [11] = test system: PPARg:RXRa IVT, anti-PPARg (NR concentration 270 nM, RXRa partner concentration 90 nM)
# Summary of the method: as §1
# [12] = test system: PPARg DBDmut:RXRa IVT, anti-PPARg (DBD mutation: PPARg1 K132A/R137A, NR concentration 270 nM, RXRa partner concentration 90 nM)
# Summary of the method: as §1
# [13] = test system: PPARg DBDmut IVT, anti-PPARg (DBD mutation: PPARg1 K132A/R137A, NR concentration 270 nM)
# Summary of the method: as §1
# [14] = test system: PPARg homodimer (NR concentration 180 nM)
# Summary of the method: as §1
# [15] = test system: PXR:RXRa (NR concentration 270 nM, RXRa partner concentration 90 nM)
# Summary of the method: as §1
# [16] = test system: PXR homodimer (NR concentration 270 nM)
# Summary of the method: as §1
# [17] = test system: RARa:RXR (NR concentration 270 nM, RXRa partner concentration 90 nM)
# Summary of the method: as §1
# [18] = test system: RARa homodimer (NR concentration 270 nM)
# Summary of the method: as §1
# [19] = test system: RARb:RXRa (NR concentration 270 nM, RXRa partner concentration 90 nM)
# Summary of the method: as §1
# [20] = test system: LXRb:RXRa (NR concentration 270 nM, RXRa partner concentration 90 nM)
# Summary of the method: as §1
Sequence,PBM binding z-score [1],PBM binding z-score [2],PBM binding z-score [3],PBM binding z-score [4],PBM binding z-score [5],PBM binding z-score [6],PBM binding z-score [7],PBM binding z-score [8],PBM binding z-score [9],PBM binding z-score [10],PBM binding z-score [11],PBM binding z-score [12],PBM binding z-score [13],PBM binding z-score [14],PBM binding z-score [15],PBM binding z-score [16],PBM binding z-score [17],PBM binding z-score [18],PBM binding z-score [19],PBM binding z-score [20]
TCTAGTTGGTCACGGGGGTCACACACGACGGGTA,5.12,4.95,2.06,9.37,5.15,5.57,6.09,4.82,5.65,3.49,5.43,6.78,6.87,4.67,5.72,2.32,6.59,2,4.07,
GCTGCTAGGTCAGGTTGGTCAGCTAACGGGTACG,1.01,0.656,-0.0662,-0.325,1.52,0.389,0.622,-0.261,0.176,2.95,2.05,-0.747,-0.959,0.974,0.333,-0.532,0.458,-0.285,3.33,
CGTCAAAGTTCATGGTAACGTAACAGAAAGCAGC,6.57,5.67,3.17,1.2,4.95,5.02,5.36,2.39,4.08,0.9,2.06,1.17,1.03,3.91,4.52,2.84,3.68,1.6,5,
CCTACTGGGCCATTAAGAGGTCATTGATCATATG,2.62,4.19,6.58,0.0638,3.94,2.19,3.06,0.745,2,4.25,4.13,0.259,0.0479,2.02,4.48,1.79,4.14,0.836,2.94,
CGTCAAAGTTCAAGGTAATGTAACAGAAAGCAGC,5.9,5.34,2.54,1,4.74,4.21,5.13,2.14,3.68,0.0949,2.03,0.311,0.686,2.57,3.95,2.92,3.38,1.61,5.14,
TCTAGTTGGTCAAAGGTCAAACACTCGAAATGCG,6.51,6.59,5.24,2.77,6.82,11.2,10.3,9.94,11,3.57,6.13,0.582,1.1,5.11,6.28,2.64,7.64,2.96,5.23,
AGAATGAGGTTACCAAAGATCAGTGAAACGCTTG,1.73,6.11,0.0874,-0.00616,3.4,2.6,2.57,1.19,2.06,4.06,3.2,1.32,0.399,0.652,1.56,0.0456,1.9,0.395,2.06,
CGTCCAAGGTCAAAGGTCAGCGAAGAGATGACGG,8.78,7.06,3.38,1.66,7.31,11,8.69,8.19,9.49,4.17,6.07,0.648,0.832,4.17,7.19,1.93,8.63,2.3,,
CTATGTAGGTGAAGGGGGTCATTCAGTTTGAAAG,4.41,4.45,1.53,,6.36,,8.53,7.28,8.98,7.88,8.11,,,2.81,5.89,9.91,6.01,0.852,3.52,5.87
CTTAGTTGGTCAGGAGGTCACACACCGGATATGA,3.89,3.72,2.38,0.947,4.35,4.41,4.69,2.41,4.39,3.35,4.3,1.44,1.09,3.81,4.37,1.79,4.74,3.28,3.83,
CCTAGTTGGTCAGGGGGTCACACACCGGATATGA,4.51,4.01,1.32,7.75,5.36,5.04,5.76,2.89,4.92,1.2,4.57,2.8,4.19,3.05,5.01,1.49,5.48,1.61,3.74,
ATCGAAAGGTCGACGAGGTGAGAATACACCGTTT,5.1,3.9,0.0731,0.224,4.87,3.21,3.7,1.25,2.26,0.716,2.39,0.449,1.17,2.15,3.29,0.612,4.11,0.753,4.1,
TCGAGTAGGTTACGGGGGCGTTCAGGGATGAAGA,1.63,2.21,0.585,,,4.72,4.75,2.93,3.91,4.48,5.35,,,2.99,2.69,1.81,2.9,0.56,2.23,4.83
TAGCCTAGGTCATGCGGGTCAGTATAGTGTCGGC,4.39,3.93,1.06,0.0417,4.05,2.77,3.43,0.354,2.32,2.38,3.65,0.284,-0.506,1.03,3.67,1.56,3.45,-0.237,4.05,
TCTACTTGGTCACGGAGGTCACACACGACGGGTA,3.59,3.73,3.08,1.3,3.99,3.67,4.1,3.72,3.83,3.04,4.21,1.37,1.65,3.86,4.67,2.05,4.97,2.04,3.89,
ACTAGTTGGTCAGCTGAGGTAACACACAATTCGG,1.15,-0.066,0.00608,0.472,0.41,0.76,0.156,0.214,-0.00453,1.07,1.11,0.194,0.609,0.0938,0.509,-0.174,1.3,-0.362,1.03,
CCTAGATGGTCAGGAGGTCACACACCGGATATGA,3.84,3.42,2,0.565,4.14,3.01,3.58,1.24,2.41,1.16,2.88,0.417,0.0962,3.94,4.14,1.76,4.94,2.24,3.54,
CTCGAAAGGTCGTGGTCAGGTGAGTATACCAAAC,5.9,4.27,0.0394,0.247,5.02,3.26,4.6,1.21,3.34,0.883,2.33,-0.0163,0.484,2.21,3.61,0.127,4.47,0.777,4.04,
GATACAGGGTCAAGGCCAGAGTACGCGTATTGAT,6.67,4.16,0.173,-0.282,5.44,5.85,5.43,2.04,4.11,2.82,3.95,1.08,0.22,1.95,3.88,0.227,4.46,0.587,4.44,
CTATGTAGGTTAAGGGGGTCATTGAGTTTGAAAG,5.19,4.98,2.68,,,8.96,7.92,5.98,8.13,7.65,7.94,,,3.37,6.54,12.9,6.15,1.4,3.78,6.12
AGAATGGGGTTATTAAGATCAGGGAATTGCGGTC,3.03,2.77,0.597,2.14,4.48,3.31,3.5,1.26,2.65,3.63,3.26,1.44,1.55,2.23,2.44,1.82,2.78,1.71,1.77,
CCTACTGGGCCATTCAGAGGTCACTGATCATATG,1.98,3.26,4.37,0.018,3.77,2.57,3.18,0.819,2.14,4.42,4.67,0.462,0.235,1.87,3.96,0.772,4.08,0.335,3.37,
CCTTACGGGTCACTCAAGGTTATAGCATCGGAGT,5.96,7.83,3.32,-0.133,4.73,3.97,4.48,1.55,3.36,2.86,3.83,1.98,1.29,3.87,6.13,1.3,4.95,0.631,4.07,
TGTCAAAGTTCTAAGGTAACGTAAGTATCCACAC,0.449,0.196,-0.388,-0.268,0.624,0.871,1.41,0.457,1.15,-0.558,1.37,1.07,0.895,0.299,0.23,0.0534,1.09,0.0558,0.779,
CCTTACGGGTCACTTACAGGTTATAGCATTTGGA,4.84,4.49,0.907,0.66,4.62,3.07,3.73,1.27,2.84,3.22,3.45,0.739,0.78,2.43,3.37,0.26,4.24,1.28,3.65,
ATCGAAAGGTCGTGAAGTGAGTATACAGAAAGGC,4.52,3.75,0.493,0.774,4.76,3.21,3.51,1.42,2.63,0.0713,1.76,1.63,1.88,1.75,2.66,0.278,3.39,1.2,3.73,
ACTCGGGGGACAAAGGTCAGAGCTACGCCAGTGA,5.78,5.7,2.14,5.96,6.14,9.31,8.33,8.12,9.68,2.49,5.75,7.4,7.53,5.43,5.36,1.26,6.35,2.37,4.91,
CAAACTAGGCCAAGGTCAAAGTCGGTTTGTGCCA,4.09,3.76,2.16,0.128,4.79,6.27,6.01,3.89,5.74,6.88,6.61,0.98,0.266,1.87,4.28,1.2,3.97,0.776,4.07,

# From the supplement of paper PMC6555819
